The campaign covered roughly 69,000 compounds. About 8,600 (12%) showed an effect of 50% or more. This excerpt belongs to a sample that is enriched for strong results.
Tested on: Plasmodium berghei
Assay: Screen against P. berghei liver stage (PbLuc), transformed with Luciferase, at 10uM
Assay type: functional, HepG2
Conditions: tested at 10 uM

| SMILES | INHIBITION [%] |
| --- | --- |
| Cc1cc(C2CCCN2Cc2ccc(C(=O)Nc3nccs3)cc2)on1 (stereo not drawn) | 7.97 |
| CCc1ccc(NC(=O)c2cnc(N3CCCC3)nc2C)cc1 | -55.4 |
| COc1ccc(CC(=O)N2CCN(c3nccn3C)CC2)cc1 | 40 |
| COc1cccc2c1ccn2CCNC(C)=O | 21 |
| CCNC(=O)c1nnn(Cc2ccccc2)c1OC | -19 |
| O=C(NC1CC1)[C@@H]1CCO[C@@H]2CCN(CC3CCC3)C[C@@H]21 | 91 |
| CN(CC(F)(F)F)C(=O)CNC(=O)N1CCCC(C(F)(F)F)C1 (stereo not drawn) | 18.6 |
| COc1ccc(C)cc1-n1cnnc1CC1CCNCC1 | 64.6 |
| CN(Cc1ccco1)Cc1cncc2c1CCN(S(C)(=O)=O)C2 | 40.1 |
| CCCc1nc(C)c(C(=O)Nc2cccc(C)n2)s1 | 1.45 |
| CC(C)N1CCC2(CCCN(Cc3ccc(F)cc3)C2=O)C1 (stereo not drawn) | 70.4 |
| CN(Cc1noc(C2CC2)n1)C1CCN(CCn2cc(C#N)cn2)C1 (stereo not drawn) | 37.4 |
| O=C(c1cnccn1)N1CCc2c(COCC3CC3)cncc2C1 | 39.2 |
| C[C@@H](O)[C@H](NC(=O)c1csc2nc(-c3ccccc3F)cn12)C(N)=O | 76.9 |
| CNC(=O)NC(=O)CCN1CCN(c2ccc(C(=O)OC)cc2)CC1C (stereo not drawn) | 23.7 |
| CC(C)NC(=O)c1cccc(NC(=O)CCCc2nc(C(C)C)no2)c1 | -8.87 |
| Cn1cnnc1C1CCCN1C(=O)Nc1cccc(OC(F)F)c1 (stereo not drawn) | 30.7 |

| SMILES | INHIBITION [%] |
| --- | --- |
| c1cnc(N2CC3(CCN(Cc4cccnc4)C3)C2)nc1 | 13.7 |
| CN1CCC(N2CCOC[C@H]2c2nc(-c3ccncc3)c[nH]2)CC1 | 35.8 |
| CN(CCC#N)C(=O)CN1CCCC1c1cccs1 (stereo not drawn) | -85 |
| Cc1noc(C2CCCN(C(=O)c3cc(-c4ccccc4)on3)C2)n1 (stereo not drawn) | 47.7 |
| CCNc1cc2c(nn1)CCN(C(=O)c1cc(C)n(C3CC3)c1C)C2 | 35.9 |
| O=C1CN(CC2CC2)Cc2nc(NCc3ccccc3)sc21 | 29.3 |
| CN(CC(=O)Nc1nc2c(s1)CCC2)C(=O)c1cccs1 | -8.51 |
| O=C(CCn1c(C(F)(F)F)cc2cccnc21)N1CCCC1 | 12.3 |
| CNC(=O)N1CCC2(CC1)CC[C@@]1(C(=O)NC)CN(S(C)(=O)=O)C[C@@H]21 | 12.5 |
| O=C(c1cc(C2CCCCN2CCO)n[nH]1)N1CCOCC1 (stereo not drawn) | -0.902 |
| O=C([C@H]1C[C@H]2OCC[C@H]2N(CC2CC2)C1)N1CCCCO1 | 29.9 |
| Cc1ccc(C(=O)NC2CC2)c(-n2cnnn2)c1C | 28.6 |
| COCCN1C(=O)CC[C@@H]2[C@H]1CCN2C(=O)C1CCOCC1 | 52.3 |
| Cc1cc(CN(C)CCN(C)c2ccccc2)no1 | 82.4 |
| CSCC(=O)N1C[C@H](c2ccc(C)o2)[C@@H](N)C1 | -1.45 |
| CSC(C)C(=O)N(C)CC(=O)Nc1ccc(Br)cn1 (stereo not drawn) | -17.6 |
